This passage reports inhibition results from PubChem BioAssay AID1822 (The Scripps Research Institute Molecular Screening Center, 2009).

Values joined by “and” are separate entries in the source; they are usually repeats but may differ in a detail not shown here. Equal entries are not always repeated. The whole screen tested about 290,000 compounds, of which about 3,500 (1.2%) were called active. The sample as a whole holds a higher share of actives than the screen did. Values without a mark were called inactive.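 How the source made its calls: active means inhibition above the campaign mean inhibition over all tested compounds plus 3 SD (cut at about 28% in these data); inactive means the rest.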

The experiment has as its system M18 aspartyl aminopeptidase (Plasmodium falciparum 3D7). Nature of the experiment: PfM18AAP inhibitors, malaria aminopeptidase, primary screen, biochemical, QFRET, recombinant enzyme (AID 1822).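 Further: 0% = plate median of test compound wells and 100% = 2 mM ZnCl2.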 Particulars: H-Glu-NHMec fluorogenic cleavage, at 7.35 µM, hits give high values.
`Oc1ccc(/C=N/NC2=NCCCCC2)c(O)c1`: the inhibition is 40.1% (active).

In the case of `CC(C)(C)c1nnc(N/N=C/c2ccc(O)cc2)n(N)c1=O`, the inhibition is 44.5% (active).

On to `O=C(CCCN1C(=O)/C(=C/c2cccs2)SC1=S)Nc1ccc(O)cc1`, for which the inhibition was 1.87%.

In the case of `OCCn1c(-c2ccccc2)csc1=Nc1ccccc1`, the inhibition is 44.3% (active).

Take `O=C(c1cnn(-c2ccc(Cl)cc2)c1)c1ccccc1O`: the inhibition is -0.75%.

`CCn1cc(CCC(=O)NCc2ccc(F)cc2)c2ccccc21`: the inhibition was -10.5%.

Regarding `COC(=O)c1ccccc1Sc1c(/C=N/OCc2ccc(Cl)cc2)c(C(F)(F)F)nn1C`, the inhibition is 2.22%.

Regarding `O=c1c2cc([N+](=O)[O-])ccc2nc2n1CCC2`, the inhibition was 3.84%.

As to `CCc1c(C)sc(NC(=O)c2cccs2)c1C(N)=O`, the inhibition was -38.8%.

As to `COc1ccc(C(=O)NC2CC2)cc1OC1CCN(C/C=C/c2ccccc2)CC1`, the inhibition was -7.74%.

Take `CCn1c(SCC(=O)NC2CC2)nnc1-c1ccncc1`: the inhibition is -8.99%.

Take `Cc1csc(NC(=O)NC2(C(F)(F)F)Oc3ccccc3O2)n1`: the inhibition was 70.8% (active).

Turning to `COc1ccc([N+](=O)[O-])cc1-c1nc2ccccc2nc1-c1ccccc1`, the inhibition was 0.66%.

`COc1ccc(C(=O)NNC(=O)c2cnccn2)cc1[N+](=O)[O-]`: the inhibition is 28.7% (active).

As to `COc1ccc(CCN(C)C(=O)C23CC4CC(CC(Cl)(C4)C2)C3)cc1OC`, the inhibition was -8.52%.

Consider `COc1ccc(NC(=S)N2CCCC(CO)C2)c(OC)c1` (configuration not stated), for which the inhibition is 1.11%.

Consider `Oc1ccc(N2CCN(C(=S)NCc3ccccc3)CC2)cc1`, for which the inhibition is 36.6% (active).

For `COc1ccc(/C=N/Nc2nc3ccccc3o2)cc1OC`, the inhibition was 56.5% (active).

Regarding `COc1ccccc1OCC(=O)Nc1c2c(nn1-c1ccc(F)cc1)CS(=O)(=O)C2`, the inhibition is -3.07%.

Regarding `COc1ccccc1/C=N\Nc1cc(C)nc(-n2nc(C)cc2C)n1`, the inhibition was 4.17%.

Take `C=CCOc1ccccc1NC(=O)CN1C(=O)CNC1=O`: the inhibition is -12.8%.

`COc1ccc(CNC(=O)c2c[nH]c3c(OC)cc(OC)cc3c2=O)cc1`: the inhibition was 2.86%.

For `Cc1cc(C)nc(Nc2ncn[nH]2)n1`, the inhibition was 70.4% (active).

As to `CCc1nn(CCCN2CCN(c3cccc(Cl)c3)CC2)c(=O)n1CCOc1ccccc1`, the inhibition was 8.14% and 7.54%.

Take `OC(c1ccc(Cl)cc1)C(CN1CCOCC1)c1ccccc1` (configuration not stated): the inhibition was 1.27%.

Consider `Cc1ccc(NC(=O)CSc2sc3c(O)cc(=O)[nH]c3c2C#N)cc1C`, for which the inhibition is 9.88%.

Take `CC(=O)Nc1ccc(NC(=O)CC2CCCC2)cc1`: the inhibition was -1.31%.

In the case of `COc1ccccc1CCNC(=O)C1CCN(C(=O)/C=C/c2ccccc2)CC1`, the inhibition was -9.1%.

Regarding `Cc1cccc(C(=O)NNC(=O)CSc2nnc(C(C)C)n2C)c1`, the inhibition was -1.87%.

On to `COc1cc(Cl)ccc1OCc1cc(C(=O)N2CC[C@@H]3CCCC[C@H]3C2)no1`, for which the inhibition is -8.61%.

Consider `O=C(Nc1ccncc1)c1ccc([N+](=O)[O-])cc1Cl`, for which the inhibition was 8.21%.

`Cc1ccc(OCC(=O)Nc2ccc(NC(=O)c3cccs3)cc2)c(C)c1`: the inhibition was 2.4%.

`NS(=O)(=O)c1ccc(CCNC(=O)c2nc(CS(=O)(=O)c3ccc(Cl)cc3)no2)cc1`: the inhibition was -4.83%.

On to `CC(=O)NC(CC(=O)O)c1ccc(F)cc1` (configuration not stated), for which the inhibition is 4.92%.

`CCOc1ccc(-n2c(O)c(/C=N/Nc3nc(C)cc(C)n3)c3ccccc3c2=O)cc1`: the inhibition is 26.7%.

On to `Oc1ccc(N=Cc2sc3ccccc3c2Cl)cc1`, for which the inhibition was 21.1%.

In the case of `COc1ccc(C(=O)NNC(=S)NC(=O)c2ccccc2)cc1`, the inhibition was 8.59%.

As for `CCc1[nH]nc(C(=O)N2CCCC(CO)(Cc3ccc(F)cc3F)C2)c1C` (configuration not stated), the inhibition was -13.6%.

For `CN(Cc1ccccc1)C(=O)CSc1nc2ccccc2[nH]1`, the inhibition was 7.79%.

Take `COc1cccc(OCC(=O)NNC(=O)c2cnccn2)c1`: the inhibition was 0.44%.

Take `Cc1cccc(C(=O)NC(=S)N(C)C2CCCCC2)c1`: the inhibition was 7.02%.

As to `CCOc1cc(/C=N/NC(=O)CN2CCCCC2)ccc1O`, the inhibition was -2.78%.

In the case of `Nc1nc(SCC(=O)Nc2cc(C(F)(F)F)ccc2Cl)[nH]c(=O)c1NC(=O)c1ccco1`, the inhibition was 30.4% (active).

Take `CCc1ccc(C(=O)COC(=O)c2ccco2)cc1`: the inhibition is 1.62%.

As to `N#CCC(=O)N/N=C/c1ccc(SCC(=O)Nc2ccccc2)o1`, the inhibition is 34.6% (active).

As to `O=C(O)c1ccccc1-c1ccccc1C(=O)NCCc1ccccc1`, the inhibition was 0.27%.

In the case of `CCOC(=O)c1cccc(NC(=O)CN2C(=O)C3CC=CCC3C2=O)c1` (configuration not stated), the inhibition is 0.39%.

As for `COc1ccccc1CNS(=O)(=O)CC12CCC(CC1=O)C2(C)C` (configuration not stated), the inhibition is 6.59%.

As for `CC(C)(C)c1ccc(C(CC(=O)O)NS(=O)(=O)Cc2ccccc2)cc1` (configuration not stated), the inhibition is -3.96%.

As for `CSc1ccc(S(=O)(=O)N2CCC(C(=O)NCCc3ccccc3)CC2)cc1`, the inhibition was 0.01%.

Turning to `Cc1ccc(N(C(=O)c2snc(C(N)=O)c2N)C(C(=O)NCC2CCCO2)c2c[nH]c3ccccc23)cc1` (configuration not stated), the inhibition is 2.71%.

For `CCN(CC)c1ccc(/C=N/NC(=O)c2cnccn2)c(O)c1`, the inhibition is 9.64%.

With `O=C(Nc1nnc(C2COc3ccccc3O2)o1)c1ccc(F)cc1` (configuration not stated), the inhibition was 5.07%.

As for `CCOC(=O)c1sc(/N=C/C2=C(O)CC(C)(C)CC2=O)c(C(=O)OCC)c1C`, the inhibition is -7.73%.

In the case of `Cc1cccc(N(Cc2ccccc2)C(=O)c2ccccc2F)c1`, the inhibition is 0.68%.

As to `Cc1csc(NC(=O)Nc2ccccc2[N+](=O)[O-])n1`, the inhibition was 9.93%.

On to `CN(C)S(=O)(=O)c1cccc(NC(=S)NCc2ccc3c(c2)OCO3)c1`, for which the inhibition is -10.4%.

For the compound `CN(C)c1ccc(C(CC(=O)O)C(=O)O)cc1` (configuration not stated), the inhibition was 33.2% (active).

Take `COc1ccc(/C=C(\C#N)C(=O)ONC2=NCCCCC2)cc1`: the inhibition is 3.59%.

Turning to `COc1ccc(/C=N/N=C2/C(=O)Nc3ccccc32)cc1O`, the inhibition was 30.7% (active).

Regarding `COc1cccc2cc(C(=O)N(C)C)c(=O)oc12`, the inhibition was -12.7%.

As for `Cc1ccc(C)n1NC(=O)c1ccc([N+](=O)[O-])cc1`, the inhibition was 3.79%.

Regarding `CN(C)S(=O)(=O)c1cccc(NC(=S)N/N=C/C(=O)c2ccccc2)c1`, the inhibition was 29.6% (active).

For the compound `OCCN1CCN(C(=S)c2ccc(-c3ccccc3)cc2)CC1`, the inhibition was 50% (active).

For the compound `CC1CCN(C(=O)/C(=C\c2ccccc2)NC(=O)c2ccccc2)CC1`, the inhibition was -0.48%.

For `C/C(=C\C(=O)c1cccnc1)Nc1ccc(C)c(C)c1`, the inhibition is 1.47%.

As for `CN(C(=O)CC1C(=O)NCCN1Cc1ccc(F)cc1Cl)C1CCCCC1` (configuration not stated), the inhibition was -5.56%.

For the compound `CCOC(=O)CSc1nc2sc3c(c2c(=O)[nH]1)CC(C)(C)OC3`, the inhibition was 10.6%.

Consider `COc1cc(NC(=S)N2CCCC(C)C2)cc(OC)c1OC` (configuration not stated), for which the inhibition was 16.2%.

With `CC(=O)c1ccc(NC(=O)CCNS(=O)(=O)c2cc(Br)cnc2N)cc1`, the inhibition is -3.06%.

For the compound `Cc1ccccc1N1CCN(CC(=O)NCc2ccc(Cl)cc2)CC1`, the inhibition was 4.87%.

Regarding `CC(C)(C)OC(=O)NNc1c2ccccc2nc2ccccc12`, the inhibition was 29.7% (active).

As for `Cc1ccc(CCC(=O)Nc2ncc(Cc3cc(Cl)ccc3Cl)s2)o1`, the inhibition was -7.4%.

For the compound `Cc1cccc(NC(=O)c2sc3nc(N4CCOCC4)c4c(c3c2N)CCCC4)c1`, the inhibition was 41% (active).

For the compound `S=c1[nH]c(-c2cccs2)cn1-c1ccccc1`, the inhibition is 38.5% (active).

On to `CN(C)c1ccc(N/C=C/C(=O)C(F)(F)F)cc1`, for which the inhibition was 29.1% (active).

Take `Cc1ccccc1OCCOc1ccc([N+](=O)[O-])cc1/C=N/n1cnnc1`: the inhibition is 6.71%.

For the compound `CCC(O)CNc1nc(-n2nc(C)cc2C)nc2sc3c(c12)CC(C)(C)OC3` (configuration not stated), the inhibition is -1.41%.

In the case of `O=C(Nc1ccc(F)cc1)c1ccc(S(=O)(=O)NCc2cccnc2)cc1`, the inhibition is 1.68%.

For the compound `O=C(Nc1cccc([N+](=O)[O-])c1)Nc1ccc(Cl)cn1`, the inhibition was -7.59%.

`COc1cccc(-n2c(N)cc(=O)nc2SCC(=O)Nc2cc(C)on2)c1`: the inhibition was -2.14%.

Take `Cc1cc(C)nc(Nc2n[nH]c(-c3ccccc3N)n2)n1`: the inhibition is -3.26%.

For the compound `CC(C)c1nc2sc3c(c2c(=O)n1N)CC(C)(C)OC3`, the inhibition was -0.21%.

As for `O=c1oc2ccccc2cc1-c1cn(-c2ccccc2)c(=S)[nH]1`, the inhibition is 11.4%.

Regarding `CCOc1ccc(/C=N/NC(=O)CSc2ccccn2)cc1O`, the inhibition is -7.37%.

For the compound `Cc1cc(C)nc(N/N=C/c2ccncc2)n1`, the inhibition is 11%.

As to `O=C(CSc1ncn[nH]1)N/N=C/c1ccc(F)cc1`, the inhibition is 21.1%.

For `O=C(Oc1ccccc1C(=S)N1CCCCC1)c1cc([N+](=O)[O-])cc([N+](=O)[O-])c1`, the inhibition was 13.9%.

Take `OCCNc1nc2ccccc2n1-c1ncnc2sc3c(c12)CCC3`: the inhibition was -6.82%.

For the compound `CN(Cc1ccccc1)CC(O)COc1ccc(CNCc2cc3ccccc3s2)cc1` (configuration not stated), the inhibition was -3.49%.

As to `COc1cc(/C=N/NC(=O)Cc2ccccc2)cc(OC)c1OC`, the inhibition was 0.54%.

As for `CC(C)(C)c1ccc(C(=O)N2CCC(C(=O)N3CCCCC3)CC2)cc1`, the inhibition is -4.18%.
